# Source: PubChem BioAssay AID463173 (ICCB-Longwood Screening Facility, Harvard Medical School, 2010)
# Among all 52,000 compounds or so, about 4,300 (8.3%) were called active. Many of the other results were omitted from the sample, so actives are more common in it than they were. A number with no mark means an inactive call. Rule as the data show it: active = survival mostly below about 52% (no sharp cut-off); inactive = mostly above about 56%.
# Test system: DeltatarO mutant
# Assay: S. aureus survival, RN4220 and DeltatarO strains – OD600, teichoic acid synthesis inhibitors, primary screen (AID 463173)
# Conditions: S. aureus RN4220 wild type/DeltatarO growth, OD600, 18 h, active compounds read low, screened at 18.75 µg/mL (by protocol)
row,Compound,survival
1,Cc1ccc(S(=O)(=O)N2CCN(Cc3ccccc3Cl)CC2)cc1,13% (active)
2,COc1ccc(-c2noc(-c3ccc(NCCc4ccccc4)c([N+](=O)[O-])c3)n2)cc1OC,57%
3,Cc1ccc(Cl)cc1NC(=O)Cn1c(=O)n(CCC(=O)N2CCc3ccccc3C2)c(=O)c2ccccc21,102%
4,COc1ccccc1NC(=O)c1cc(S(=O)(=O)N2CCN(c3ccccc3Cl)CC2)ccc1F,102%
5,CC1=NN(C(=O)c2ccccc2)C(C)(O)C1(C)C (stereo not drawn),98%
6,CCc1ccc(CSc2nc(-c3ccccc3OC)nc3c2Cc2c(CO)cnc(C)c2O3)cc1,90%
7,O=S(=O)(NCCc1nnc2ccc(SCc3ccccc3Cl)nn12)c1ccccc1,68% (active)
8,COc1ccc(CNC(=O)c2ccc(-c3nc(CSc4ccccc4)c(C)o3)cc2)cc1OC,78%
9,O=C(CCS(=O)(=O)c1cc(Br)cc2c1N(C(=O)C1CC1)CC2)N1CCN(c2ccccc2)CC1,91%
10,CCOC(=O)c1c(NC(=O)c2cc(CC)on2)sc(C)c1C,144%
11,CCc1ccccc1NC(=O)Nc1ccc2c(c1)N(CC)C(=O)c1ccccc1S2,41% (active)
12,CNC(=O)c1ccc(CSc2nc3cccnc3n2Cc2cccc(F)c2)cc1,118%
13,CC1CCN(C(=O)CSc2nc(-c3ccc(F)cc3)cc(C(F)(F)F)n2)CC1,37% (active)
14,Cc1cn(C)c(CC(=O)Nc2cccc(Cl)c2C)c1C(=O)O,99%
15,COc1ccc(OCC2c3cc(OC)c(OC)cc3CCN2C(=O)c2c(F)cccc2F)cc1 (stereo not drawn),112%
16,CC(C)NS(=O)(=O)c1ccc(OCC(=O)N2CCN(c3cccc(Cl)c3)CC2)cc1,95%
17,CCc1cccc(NC(=O)CN(c2ccc(C)c(C)c2)S(=O)(=O)c2ccsc2C(=O)OC)c1,-5% (active)
18,COc1cc(Cl)c(C)cc1Nc1nc2ccccc2nc1NS(=O)(=O)c1ccccc1,116%
19,Cc1ccc(/C=C2\SC(=O)NC2=S)o1,33% (active)
20,Cc1ccccc1-c1noc(CSc2nc3ccccc3[nH]2)n1,57%
21,O=C1COc2cc(S(=O)(=O)CCC(=O)NC3CCCCC3)c(Cl)cc2N1,93%
22,COc1ccc(NS(=O)(=O)c2ccc(NS(=O)(=O)c3ccc4c(c3)OCCO4)cc2)cc1,116%
23,CCOC(=O)c1ccc(NC(=O)c2cc3c(n(-c4ccc(C)cc4)c2=O)CC(C)(C)CC3=O)cc1,153%
24,Cc1ccccc1Cn1cnc2ccccc21,77%

row,Compound,survival
1,CCc1ccc(OCC(=O)Nc2ccc3oc(-c4ccc(OC)cc4)nc3c2)cc1,62%
2,O=C(Nc1ccc(NC(=O)c2ccccc2F)cn1)c1ccco1,82%
3,CC(C)C(c1nnnn1C1CCCC1)N1CCN(C(=O)c2ccco2)CC1 (stereo not drawn),86%
4,COc1cc(CN(C(=O)c2ccccc2F)C2CCS(=O)(=O)C2)cc(OC)c1OC (stereo not drawn),46%
5,O=C(NCCc1ccccc1)c1cc(-c2ccccc2)nc2n[nH]c(-c3ccccc3)c12,55%
6,CCC(C)NC(=O)Cn1c(=O)ccc2cc(S(=O)(=O)N3CCCC3)ccc21 (stereo not drawn),37% (active)
7,COc1ccccc1NC(=O)c1nc(SCc2ccc(F)cc2)ncc1Cl,77%
8,Cc1cc(C)c(S(=O)(=O)N2CCN(Cc3ccc4c(c3)OCO4)CC2)cc1C,13% (active)
9,CC1=C(C(=O)Nc2ccc(C)cc2C)C(c2cccn2C)n2ncnc2N1 (stereo not drawn),91%
10,Cc1c(-c2cccc(NC(=O)Nc3ccc(Cl)cc3)c2)nc2ncccn12,-2% (active)
11,CCCCc1nn2c(C)c(-c3ccc(OCC)cc3)nc2s1,103%
12,CCCCn1c(=O)c2oc3ccccc3c2n(Cc2ccccc2C)c1=O,55%
13,Cc1ccc(-n2ncc3c(NCc4ccccc4)ncnc32)cc1C,70%
14,COc1ccc(NC(=O)Cn2c(=O)n(Cc3ccco3)c(=O)c3oc4ccccc4c32)cc1Cl,53%
15,CCC1(c2ccccc2)NC(=O)NC1=O (stereo not drawn),98%
16,CCn1cc(C(=O)NCc2ccc(Cl)cc2)c(=O)c2cc(S(=O)(=O)N(C)C3CCCCC3)ccc21,70%
17,Cc1ccc(Cn2ccnc2SCC(=O)NCc2ccc(F)cc2)cc1,101%
18,Cc1ccc(NC(=O)c2cc3nc(-c4ccccc4)cc(-c4ccccc4)n3n2)cc1,60%
19,Cc1cccc(CNC(=O)Cn2ccc3cc(S(=O)(=O)N4CCCC4)ccc32)c1,73%
20,Cc1ccc(-n2c(-c3ccc(Br)cc3)nc3c(cnn3-c3ccccc3)c2=O)cc1,39% (active)
21,OC(c1ccccc1)c1nc2ccccc2n1Cc1c(F)cccc1Cl (stereo not drawn),74%
22,Cc1ccc(S(=O)(=O)Cn2nnnc2CN(Cc2ccco2)Cc2cccs2)cc1,61%
23,Cc1ccc(S(=O)(=O)C2(C(=O)Nc3ccc(C)c(Cl)c3)CC2)cc1,21%
24,CC1CCN(S(=O)(=O)c2ccc3c(c2)oc(=O)n3CC(=O)NCc2ccc(F)cc2)CC1,111%

row,Compound,survival
1,O=C(NCc1ccccc1Cl)c1ccc(Cn2c(SCc3ccccc3)nc3cccnc32)cc1,72%
2,COc1ccc(NC(=O)CSc2nc(-c3ccco3)cc(C(F)(F)F)n2)cc1OC,63%
3,Cc1ccc(-c2noc(CN(C3CCCCC3)S(=O)(=O)c3ccc(F)cc3)n2)cc1,78%
4,COc1cccc(-c2cc(C(F)(F)F)n3nc(C)c(-c4ccccc4)c3n2)c1,79%
5,CCOc1ccc(C(=O)c2cn(CC(=O)Nc3ccc(OC)cc3)c3cc4c(cc3c2=O)OCCO4)cc1,82%
6,CCC(C(=O)Nc1ccc(F)cc1F)n1nc(-c2ccccc2)c2c(c1=O)CCCC2 (stereo not drawn),38% (active)
7,COc1ccccc1CNC(=O)CSc1ncc(S(=O)(=O)c2ccc(C)c(Cl)c2)c(=O)[nH]1,124%
8,Fc1ccccc1N1CCN(c2ncc3c(n2)CCN(Cc2ccc(Br)s2)C3)CC1,66%
9,CC(C)=CCc1c(O)cc(O)c2c1OC(c1ccccc1)CC2=O (stereo not drawn),1% (active)
10,O=C(Nc1ccc(C(F)(F)F)cc1)N1CCC(N2CCCCC2)CC1,108%
11,COc1ccccc1CNC(=O)CSc1ncc2c(n1)-c1cc(Cl)ccc1N(Cc1ccccc1)S2(=O)=O,80%
12,COc1cccc(NC(=O)CCSc2nc(-c3ccco3)cc(C(F)(F)F)n2)c1,27% (active)
13,Cc1cc(C)cc(NC(=O)CSc2nnc(CNC(=O)c3c(F)cccc3Cl)o2)c1,132%
14,CCn1c(=O)c2sccc2n2c(CCC(=O)Nc3ccc(OC)cc3OC)nnc12,82%
15,Cc1nnc(Nc2ccc(C(=O)O)cc2)[nH]c1=O,108%
16,Cc1nc(SCC(=O)OC(C)(C)C)c2c3c(sc2n1)CCCC3,7% (active)
17,Cc1cc(Nc2ccccc2C)n2nc(Cc3ccc(Cl)cc3)nc2n1,64%
18,COc1ccc(CN(C(=O)c2ccco2)c2ccccc2)cc1,96%
19,CCN(CC)CCNC(=O)Cn1ncc2c([nH]c3ccccc32)c1=O,89%
20,CC1=C(C(=O)Nc2cccc(C)c2C)C2(CCCCC2)OC1=O,89%
21,COc1ccc2c(c1)CCc1c(C(=O)Nc3c(C)nn(Cc4ccc(Cl)cc4)c3C)noc1-2,107%
22,CC(=O)Nc1sc2c(c1C(N)=O)CCCC2,80%
23,CCOC(=O)c1c(C)oc2ccc(N(C(=O)c3ccncc3)S(=O)(=O)c3ccc(F)cc3)cc12,28% (active)
24,CCOc1ccc(NC(=O)c2c(NC(=O)c3cccs3)sc3c2CCC(C(C)(C)C)C3)cc1 (stereo not drawn),67%

row,Compound,survival
1,Cc1ccc(-c2csc(=Nc3ccccc3)n2CCCO)cc1,5% (active)
2,COc1cc(Cl)c(C)cc1NC(=O)CCn1cnc2onc(-c3ccc(F)cc3)c2c1=O,77%
3,CCOc1ccc2oc(=O)cc(CN3CCN(Cc4ccc(F)cc4)CC3)c2c1,83%
4,O=C(N/N=C/c1ccco1)C1c2ccccc2Oc2ccccc21,96%
5,Cc1ccc(-c2nc3sc(CCNC(=O)c4ccc(F)c(F)c4)c(C)n3n2)cc1,76%
6,COc1ccc(C(=O)CCC(=O)Nc2ccc(OC)c(Cl)c2)cc1,86%
7,O=C(c1ccco1)N(Cc1cccs1)c1ccc(F)cc1,111%
8,COc1ccc(S(=O)(=O)N(CC(=O)Nc2cc(C)cc(C)c2)c2ccc(Cl)cc2)cc1,77%
9,CCCCCCOc1ccc(-c2nc3ccc(Br)cc3c(=O)o2)cc1,83%
10,O=C(CC1C(=O)N(c2ccc(F)cc2)C(=O)N1Cc1ccc2c(c1)OCO2)Nc1ccc(F)cc1 (stereo not drawn),72%
11,Nc1ncc(S(=O)(=O)Nc2ccc(F)cc2F)cn1,84%
12,O=C1C2C(C(=O)N1CCO)C1C=CC2C12CC2 (stereo not drawn),100%
13,CCN(C(=O)c1nn(-c2ccc(OC)c(Cl)c2)c(=O)c2c1c1ccccc1n2C)c1cccc(C(F)(F)F)c1,75%
14,COc1ccc(CCNC(=O)CCCn2c(=O)c3ccccc3n(Cc3ccccc3C#N)c2=O)cc1OC,87% (active)
15,Cc1nc(-n2nc(C)c(CCC(C)C)c2C)sc1C(=O)Nc1cccc(Cl)c1,122%
16,CCCCN(CCCC)CC(O)Cn1cc(/C=C/C(=O)c2ccccc2)c2ccccc21 (stereo not drawn),5% (active)
17,Cc1cccc(-c2nc(S(=O)(=O)c3ccc(F)cc3)c(N3CCN(c4ccccc4)CC3)o2)c1,110%
18,CCN1CCN(Cc2c(O)ccc3oc(C)c(C(=O)Nc4ccc(OC)c(Cl)c4)c23)CC1,66%
19,COC(=O)c1sc2cccc(F)c2c1S(=O)(=O)N1CCN(c2ccc(F)cc2)CC1,81%
20,O=C(NCc1ccccc1Cl)c1cc2cccc3c2n1CCS3,115%
21,COc1ccc(-c2nc3ccccc3s2)cc1NC(=O)c1cc(OC)c(OC)c(OC)c1,57%
